Test results reported in PubChem BioAssay (NCATS).
“And” between values parts separate entries of the source, which are not always exact repeats. Identical values can stand only once. Inconclusive results are not listed. Entries that show only a call come without a potency. The source holds several records for some structures; these can differ, active in one and inactive in another. The source made the active and inactive calls. Calls follow the shape of the dose curve; as a rule, active = well fitted inhibition curve with a large enough effect; inconclusive = small, poorly fitted or top-dose-only effect; inactive = flat fitted curve, though single readings scatter. Non-standard residues stand in square brackets, D forms with d. Residues, ends and D or L forms follow the SMILES beside them. Peptide text beside a SMILES is read from it. *: point of attachment. Sta = CC(C)C[C@H](N)[C@@H](O)CC(=O)O; Isovaleryl = CC(C)CC(=O)*
Potency is read from the fitted curve at half-maximal effect.

The molecules below were run on MCC-26 (assay: qHTS assay to identify novel small-molecules to repurpose for Merkel cell carcinoma treatment (AID 1296009; also: nearly all actives have a fitted effect of over 60% in size)). Details: MCC and control cell lines, CellTiter-Glo viability, 72 h; series mostly up to 46 µM.
Source text: MCC is a rare and aggressive neuroendocrine skin cancer with limited treatment options. Approximately 80% of MCCs have the Merkel cell polyomavirus (MCPyV) DNA integrated into the host genome (virus-positive: VP-MCC) and viral oncogenes drive oncogenesis. The remaining MCCs are virus-negative (VN-MCC) and are caused by UV mutagenesis. To identify novel treatments for VP-MCC and/or VN-MCC we screened three VP-MCC cell lines (WAGA, MKL-1, MKL-2), three VN-MCC cell lines (MCC-13, MCC-26, UISO), and four immortalized, non-transformed control cell lines (HaCaT, HEK293T, CRL7250, NIH-3T3) against ~2,400 compounds in the NCGC Pharmaceutical Collection (NPC) and ~1,900 compounds in the Mechanism Interrogation PlatE (MiPE). Using cell viability as a readout (CellTiter-Glo assay) we found both overlapping and distinct drugs that can be repurposed for the treatment of VP-MCC and VN-MCC.
A high-throughput screen was conducted in 1536-well white flat bottom plates (Corning) on a Kalypsys robotic system. Cell lines WAGA, MKL-1, MKL-2, MCC-13, MCC-26, UISO, HaCaT, HEK293T, CRL7250, and NIH-3T3 were screened against 2 small molecule annotated drug libraries NPC and MIPE in dose response (8 and 11 pt. respectively) measuring cell viability after 72 hours of incubation. […] A 1,536 pintool (Kalypsys) was used to transfer 23 nL of compound in DMSO to the 1,536-well assay plates. After 72 hr incubation at 37 degree celsius, 2.5 uL of CellTiter-Glo (Promega) was dispensed into each well using a BiorapTR. Plates were incubated at room temperature for 10 min, transferred to a ViewLux (PerkinElmer) and the luminescence was recorded using an exposure time of 2 seconds. Relative luminescence units (RLUs) were normalized to in-plate controls (no cells as a positive (cytotoxicity) control, DMSO as negative control) and the normalized data was processed using NCATS in-house software.
For NC(=O)Cc1cccc(C(=O)c2ccccc2)c1N, the Potency was “inactive”. With O=P(O)(O)C(O)(Cn1ccnc1)P(=O)(O)O the Potency was “inactive”. CCOC(=O)C1=C[C@@H](OC(CC)CC)[C@H](NC(C)=O)[C@@H](N)C1 was tested, and the Potency was “inactive”. With CCOC(=O)c1c(C)n(C)c2ccc(O)cc12 the Potency was “inactive”. CC(=O)NC[C@H]1CN(c2ccc(N3CCOCC3)c(F)c2)C(=O)O1 was tested, and the Potency was “inactive”. With COc1ccccc1N1CCN(CCN(C(=O)C2CCCCC2)c2ccccn2)CC1 the Potency was “inactive”. With O=C1CCc2ccc(OCCCCN3CCN(c4cccc(Cl)c4Cl)CC3)cc2N1 the Potency was “inactive”. For Clc1ccc(C(Cn2ccnc2)OCc2ccsc2Cl)c(Cl)c1 (stereo not given), the Potency was “inactive”. In the case of COC(=O)N[C@H](C(=O)N[C@@H](Cc1ccccc1)[C@@H](O)CN(Cc1ccc(-c2ccccn2)cc1)NC(=O)[C@@H](NC(=O)OC)C(C)(C)C)C(C)(C)C, the Potency is reported as “inactive”. Cc1cc(O)c2c(c1)C(=O)c1cc(O)cc(O)c1C2=O was tested, and the Potency was “inactive”. With COC(=O)[C@H](Cc1ccccc1)NC(=O)[C@@H](N)CC(=O)O (H-Asp-Phe-OMe) the Potency was “inactive”. In the case of O=c1ccc2ccc(O)c(O)c2o1, the Potency is reported as “inactive”. With CC(C)c1ccc2oc3nc(N)c(C(=O)O)cc3c(=O)c2c1 the Potency was “inactive”. C[C@H](Cc1ccc(O)c(O)c1)[C@@H](C)Cc1ccc(O)c(O)c1 was tested, and the Potency was “inactive”. O=C(NCCO[N+](=O)[O-])c1cccnc1 was tested, and the Potency was “inactive”. With CC(C)CC(=O)N[C@H](C(=O)N[C@H](C(=O)N[C@@H](CC(C)C)[C@@H](O)CC(=O)N[C@@H](C)C(=O)N[C@@H](CC(C)C)[C@@H](O)CC(=O)O)C(C)C)C(C)C (Isovaleryl-VV[Sta]A[Sta]-OH) the Potency was “inactive”. Cc1ccc(NC(=O)c2ccc(CN3CCN(C)CC3)cc2)cc1Nc1nccc(-c2cccnc2)n1 was tested, and the Potency was “inactive”. For COc1cc2c(cc1OC)C1CC(=O)C(CC(C)C)CN1CC2 (stereo not given), the Potency was “inactive”. For Cc1cccc(CN2CCN(C(c3ccccc3)c3ccc(Cl)cc3)CC2)c1 (stereo not given), the Potency was “inactive”. Cc1ccc(C(=O)c2cc(O)c(O)c([N+](=O)[O-])c2)cc1 was tested, and the Potency was “inactive”. With COC(=O)C1=C(C)NC(C)=C(C(=O)OCCCN2CCC(c3ccccc3)(c3ccccc3)CC2)C1c1cccc([N+](=O)[O-])c1 (stereo not given) the Potency was “inactive and 23.7 µM (active)”. In the case of Cc1cccc(C#Cc2ccccc2)n1, the Potency is reported as “inactive”. With CCC[C@@H]1C[C@@H](C(=O)N[C@@H]([C@H]2O[C@H](SC)[C@H](O)[C@@H](O)[C@H]2O)[C@@H](C)O)N(C)C1 the Potency was “inactive”. For CC(=O)Nc1ccc(O)cc1, the Potency was “inactive”. With CC(S)C(=O)NCC(=O)O (stereo not given) the Potency was “inactive”. CC1Cc2ccccc2N1NC(=O)c1ccc(Cl)c(S(N)(=O)=O)c1 (stereo not given) was tested, and the Potency was “inactive”. In the case of CCOC(=O)C1=C(O)C(=O)N(Cc2ccccc2)C1, the Potency is reported as “inactive”. In the case of S=c1nc[nH]c2nc[nH]c12, the Potency is reported as “inactive”. COC(=O)C1=C(C)NC(C)=C(C(=O)OC(C)C)C1c1cccc2nonc12 (stereo not given) was tested, and the Potency was “inactive”. For Cc1ccc(Nc2nccc(N(C)c3ccc4c(C)n(C)nc4c3)n2)cc1S(N)(=O)=O, the Potency was “inactive”. N=C(N=C(N)N)N1CCOCC1 was tested, and the Potency was “inactive”. For COc1cc(C(C)=O)ccc1OCCCN1CCC(c2noc3cc(F)ccc23)CC1, the Potency was “inactive”. O=C1c2ccccc2-c2n[nH]c3cccc1c23 was tested, and the Potency was “inactive”. C[C@@H](N)C1CCC(C(=O)Nc2ccncc2)CC1 (stereo not given in full) was tested, and the Potency was “inactive”. In the case of CC1(C)C(=O)N(CCN2CCC(C(=O)c3ccc(F)cc3)CC2)c2ccccc21, the Potency is reported as “inactive”. CC(C)C[C@H](NC(=O)[C@H](Cc1ccccc1)NC(=O)c1cnccn1)B(O)O was tested, and the Potency was 37.6 nM (active). For CNC[C@H](O)c1ccc(O)c(O)c1, the Potency was “inactive”. For Nc1nc(Cl)nc2c1ncn2[C@H]1C[C@H](O)[C@@H](CO)O1, the Potency was “inactive”. For CCc1nc(N)nc(N)c1-c1ccc(Cl)cc1, the Potency was “inactive”. For Clc1ccc(C(Cn2ccnc2)OCc2c(Cl)cccc2Cl)c(Cl)c1 (stereo not given), the Potency was “inactive”.
